In PubChem BioAssay AID652105 (National Center for Advancing Translational Sciences (NCATS), 2013):
In all, about 330,000 compounds went through this assay and about 4,100 (1.2%) were called active. Roughly 2% stayed inconclusive and do not appear here. What follows is part of a selection rich in actives, with near analogues and random picks from the rest. Unmarked numbers belong to inactive results. Rule for the calls: active = max response of -50% or lower; inconclusive = between -30% and -50%; inactive = -30% or higher.

These compounds were tested against Phosphatidylinositol 5-phosphate 4-kinase type-2 alpha (Homo sapiens) (UniProt P48426) (assay: qHTS for Inhibitors of phosphatidylinositol 5-phosphate 4-kinase (PI5P4K)). Conditions: PI5P4Kalpha enzyme, ADP-Glo luminescence, 60 min; active compounds read low.
From the text: In addition to finding PI5P, we discovered the type II phosphatidylinositol 5-phosphate 4-kinase (PI5P4K) family (alpha, beta, gamma isoforms) that catalyze the conversion of PI5P to PI(4,5)P2. Alternatively, PI(4,5)P2 can also be synthesized through phosphatidylinositol-4-phosphate (PI4P) by the type I phosphatidylinositol 4-phosphate 5-kinases (PI4P5K). These PI5P4K enzymes therefore represent one way by which cells can regulate endogenous PI5P levels and play important roles in insulin signaling and in stress responses.
This proposal aims to identify and optimize specific modulators of human PI5P4K, phosphatidylinositol-5-phosphate 4-kinase (Type II PIPK), a family of kinases that regulate AKT signaling and tumor cell growth. In this project we aim to identify inhibitors of human PI5P4K using a quantitative high-throughput screening approach against the MLSMR containing ~400,000 small molecules.
NIH Chemical Genomics Center [NCGC]
NIH Molecular Libraries Probe Centers Network [MLPCN]
Assay Submitter (PI): Atsuo Sasaki, Beth Israel Deaconess Medical Center
2 microL of PI5P4Kalpha/substrate buffer (columns 1-2, 5-48) are dispensed into Greiner white solid bottom 1536-well assay plates; column 3 receives only PI5P4Kalpha buffer as 0x substrate controls; column 4 receives only substrate buffer as 0x PI5P4Kalpha controls. Final assay buffer consists of 0.038 M HEPES pH 7.4, 0.28 mM EGTA, 0.1% CHAPS, and 5% DMSO (final concentration). Compounds are then transferred via Kalypsys pin tool equipped with 1536-pin array (10 nL slotted pins, V&P Scientific, San Diego, CA). Following addition of compound, 1 microL of ATP (5 microM final concentration, all columns) is added to initiate the reaction. ATP is diluted in an assay buffer consisting of 0.02 M HEPES pH 7.4, 60 mM MgCl2, 15 microM ATP, and 0.1% CHAPS. The plates are then incubated at room temperature for 60 minutes. ADP-Glo reagent 1 is added (2 microL) and plates incubated for 45 minutes, before ADP-Glo reagent 2 (4 microL) is added and plates incubated for 30 minutes. They are then transferred to a ViewLux high-throughput CCD imager (PerkinElmer) wherein single end-point measurements of luminescence are acquired using a clear filter.
% is set by controls: 0 for no effect and ±100 for the full control effect.
Note: value at the top dose of about 77 µM.

Sequence of Phosphatidylinositol 5-phosphate 4-kinase type-2 alpha (Homo sapiens) (P48426 whole entry, looked up, canonical isoform): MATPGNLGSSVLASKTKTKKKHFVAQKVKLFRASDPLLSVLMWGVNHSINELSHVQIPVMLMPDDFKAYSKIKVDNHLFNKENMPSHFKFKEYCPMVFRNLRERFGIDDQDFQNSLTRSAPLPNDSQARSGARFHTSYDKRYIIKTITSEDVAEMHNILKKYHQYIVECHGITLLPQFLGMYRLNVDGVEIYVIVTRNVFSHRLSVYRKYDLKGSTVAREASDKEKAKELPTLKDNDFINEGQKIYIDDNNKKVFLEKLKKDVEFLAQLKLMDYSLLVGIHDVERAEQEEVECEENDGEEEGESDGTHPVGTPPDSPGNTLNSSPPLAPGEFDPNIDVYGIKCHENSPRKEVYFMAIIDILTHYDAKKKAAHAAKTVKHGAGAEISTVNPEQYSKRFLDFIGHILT

Row | SMILES | max response
1 | COc1ccc(NC(=O)c2cc(-c3cc(OC)c(OC)c(OC)c3)nc3ccccc23)c(OC)c1 | 2.36%
2 | CN1CCN(c2ccc3c(c2)OC[C@H](Cc2ccccc2)NS3(=O)=O)CC1 | 6.74%
3 | CCOC(=O)C[C@H]1c2ccc(C(F)(F)F)cc2S(=O)(=O)N1c1ccccc1 | 2.77%
4 | CCOC(=O)N1C(=O)C[C@](Sc2ccc(C)cc2)(C(=O)OC)[C@H]1c1ccccc1 | 5.07%
5 | CCCCC[C@@H]1C=C(C(=O)OCC)[C@H](c2ccccc2)N1S(=O)(=O)c1ccc(C)cc1 | 8.7%
6 | CC(=O)N1C[C@@H](CO)[C@@H](N(C)C(=O)c2ccco2)C[C@H]1c1ccccc1 | -3.57%
7 | C=CCC1=C/C(=C\c2c(N)n3nc(CC(=O)N4CCOCC4)sc3nc2=O)C=C(OC)C1=O | -61.1% (active)
8 | Cc1cccc(C)c1NC(=O)C(c1cccc2ccccc12)n1c(=O)c(-c2ccco2)nc2ccccc21 (stereo not drawn) | -75.2% (active)
9 | CCOC(=O)c1c(NC(=S)NC(=O)/C=C/c2cccs2)sc(C)c1C | -4.36%
10 | CCCCCc1c(Cc2ccccc2)ncn1CCc1ccccc1OC | -4.89%
11 | OC(c1cc(Cl)cc(Cl)c1)c1ncc(-c2ccccc2C(F)(F)F)[nH]1 (stereo not drawn) | 14.3%
12 | CC(=O)c1ccc(S(=O)(=O)N2CCC3(CC2)OCCO3)cc1 | 1.8%
13 | COc1cccc(CNS(=O)(=O)c2ccc3c(c2)CC(C)N3C(C)=O)c1 (stereo not drawn) | -2.98%
14 | CC1(C(=O)Nc2cccc3c2CCCC3)CCN1C(=O)C1(c2ccccc2)CC1 (stereo not drawn) | 20.1%
15 | CSc1ccc(CN2CCC2(C)C(=O)NCc2ccccc2Br)cc1 (stereo not drawn) | 17.1%
16 | FC(F)(F)C1CCCN(c2nsc3ccccc23)C1 (stereo not drawn) | -91.2% (active)
17 | COc1ccccc1-c1cc(NC(C)=O)c2ncc(-c3ccc(F)cc3)n2c1 | -5.85%
18 | CC(C)C[C@@H]1COc2cc(N3CCC[C@@H]3CO)ccc2S(=O)(=O)N1 | 2.99%
19 | OC(c1ccc(F)cc1)c1ncc(-c2cccc(C(F)(F)F)c2)[nH]1 (stereo not drawn) | 16.6%
20 | OC[C@@H]1CN(Cc2ccncc2)C[C@H](n2cnc3c(N4CCN(c5ccccc5)CC4)ncnc32)O1 | 3.53%
21 | Cc1ccc(N=C2NC(=O)/C(=C/C=C/c3ccco3)S2)cc1C | -76.1% (active)
22 | O=C(COC(=O)Cc1ccc(Cl)cc1Cl)NCc1ccco1 | 0.392%

Row | SMILES | max response
23 | O=C1CSC(=S)N1/N=C/c1ccc(O)c([N+](=O)[O-])c1 | -104% (active)
24 | Cc1cccc(C)c1Cn1c(C)c(C(=O)NCc2cccc(Cl)c2)sc1=O | 9.15%
25 | O=C(c1cc2c(s1)CCC2)N1CCN(c2ccccc2)CC1 | -53% (active)
26 | CN1OC[C@@H]2CN(S(=O)(=O)c3cccc4ccccc34)[C@H](c3ccc(N4CCCCC4)cc3)C[C@@H]21 | 7.24%
27 | Cc1ccc(Cc2c(-c3ccco3)nc3ccc(Cl)cn23)cc1 | -53.8% (active)
28 | CC1(C(=O)Nc2ccc3c(c2)OCCO3)CCN1C(=O)Cc1cc(F)ccc1F (stereo not drawn) | 2.77%
29 | CC(C)N(C(=O)CSc1nnc(NC2CC2)s1)c1ccccc1 | 2.4%
30 | CCOC(=O)C1=CC[C@@H](c2ccccc2)N(S(=O)(=O)c2ccc(C)cc2)[C@H]1c1ccc(CC)cc1 | 6.84%
31 | COc1ccc2[nH]c(=S)cc(C)c2c1 | -9.52%
32 | COc1cc(=O)[nH]c(=O)n1C(=O)Cc1ccccc1 | -54.9% (active)
33 | NS(=O)(=O)c1ccc(N=Nc2c(O)[nH]c3ccc(Br)cc23)cc1 | -0.139%
34 | CCCCCCN1CCN(C2CN(Cc3cn(Cc4ccc(F)cc4)nn3)S(=O)(=O)C2)CC1 (stereo not drawn) | 0.312%
35 | Cc1cc(NC(=O)CSc2nnc(-c3ccco3)n2N)no1 | -9.01%
36 | CC1(C(=O)NS(=O)(=O)c2ccc(C#N)cc2)CCN1C(=O)CC1CCCC1 (stereo not drawn) | 0.461%
37 | CN1OC[C@@H]2CN(C(=O)c3cccc4ccccc34)[C@H](c3ccc(N4CCCCC4)cc3)C[C@@H]21 | -0.774%
38 | O=C1NC[C@H](CCCCN2C[C@H](Cc3ccc(O)cc3)N(CC3CCCCC3)C(=O)C2=O)N(CCc2ccccc2)C1=O | -0.0714%
39 | CCOC1=C2[C@@H](CN(S(=O)(=O)c3ccc(C)cc3)[C@H]2c2ccccc2F)[C@H]2C(=O)N(Cc3ccccc3)C(=O)[C@H]2C1 | -0.38%
40 | COc1ccc(CC(N)c2csc(NC(=O)Nc3ccc(C(C)C)cc3)n2)cc1 (stereo not drawn) | -8.9%
41 | O=S(=O)(c1ccc(NC(=S)NN=C(C2CC2)C2CC2)cc1)N1CCOCC1 | -67.5% (active)
42 | COC(=O)c1cccc(NC(=O)CSc2nc(C)cc(=O)[nH]2)c1 | -26.1%
43 | O=CNc1cc(-c2ccc(C(=O)N3CCOCC3)cc2)cn2c(-c3ccc(F)cc3)cnc12 | -15.7%
44 | CC(C)(C)CC(=O)Nc1nc(C(N)Cc2ccc(C(F)(F)F)cc2)cs1 (stereo not drawn) | 0.168%

Row | SMILES | max response
45 | Cc1ccsc1C(=O)N/N=C/c1ccc([N+](=O)[O-])cc1 | -10.5%
46 | O=C(c1cccnc1)N(c1cc2sc(=O)oc2c2ccccc12)S(=O)(=O)c1ccccc1 | -69.2% (active)
47 | O=c1[nH]c(/C=C/c2cccc(Br)c2)nc2ccccc12 | -0.363%
48 | O=C(c1ccccc1)N1CCN(c2cc(-c3ccccc3)nc3cc(-c4cccc(Cl)c4)nn23)CC1 | 6.72%
49 | C#CCOCCOCCOCCNc1nc(N2CCN(C(=O)CCCCCCCCCCNC(=O)[C@H]([C@@H](C)CC)n3cc(CCCCN=C(N)N)nn3)CC2)nc(N2CCN(C(=O)CCCCCCCCCCNC(=O)[C@H](CO)n3cc(CCCSC)nn3)CC2)n1 | -95.3% (active)
50 | Cc1ccc(S(=O)(=O)N2CCN(CC(=O)N/N=C/c3cc([N+](=O)[O-])ccc3Cl)CC2)cc1 | 4.76%
51 | CC(=O)c1ccc(S(=O)(=O)N2CCC(Oc3ccc(-n4cnnn4)cc3)CC2)cc1 | -1.39%
52 | CC1(Cc2ccccc2C#N)C(=O)Nc2ccc(-c3ccc4[nH]ccc4c3)cc21 (stereo not drawn) | -19.1%
53 | COc1ccc(-c2ccc3[nH]c4c(c3c2)CCN2C[C@H]3[C@H](C)ON(C)[C@H]3C[C@@H]42)cc1 | 0.74%
54 | C1=C(N2CCOCC2)/C(=C/c2nc3ccccc3[nH]2)CC1 | -77.5% (active)
55 | O=[N+]([O-])c1ccc(C=NN=Cc2ccc([N+](=O)[O-])cc2)cc1 | -4.59%
56 | O=C(CNC(=O)c1ccc(Br)o1)Nc1ccccc1 | -2.2%
57 | COC(=O)c1sc2[nH]c(=S)n(N)c(=O)c2c1C | -60.5% (active)
58 | CCc1c(C)nc2cc(-c3cccs3)[nH]n2c1=O | -0.23%
59 | CC1Cc2[nH][nH]c(=O)c2C(C2CCCC2)O1 (stereo not drawn) | 0.644%
60 | CCNC(=S)NNC(=O)Cc1ccccc1 | 5.73%
61 | COc1cccc(-c2ccc3c(c2)N(Cc2ccccc2OC)C(=O)C(C)S3)c1 (stereo not drawn) | 20.2%
62 | C[C@@H]1CN([C@H](C)CO)C(=O)CCCn2cc(nn2)CO[C@H]1CN(C)S(C)(=O)=O | 6.16%
63 | O=c1[nH]c(=O)n(Cc2ccco2)c2c1C(C(F)(F)F)(C(F)(F)F)N=C(c1ccco1)N2 | -76.9% (active)
64 | COc1ccc(-c2cc(C(=O)Nc3ccccc3O)c3ccccc3n2)cc1 | -106% (active)
65 | C=CCn1c(=S)[nH]c2scc(-c3ccco3)c2c1=O | -84.2% (active)
66 | Cc1ccc(Nc2nnc(SCC(=O)c3cc4ccccc4o3)s2)cc1C | -55.9% (active)

Row | SMILES | max response
67 | COc1cccc(/C=N/NC(=O)c2[nH]nc3c2CCc2ccccc2-3)c1O | -53% (active)
68 | NC(Cc1ccc(F)cc1)c1csc(Nc2nncc3ccccc23)n1 (stereo not drawn) | -1.97%
69 | CCN(CCN(C)C)C(=O)c1ccc2nc(C)c(N(C)C(=O)CCc3ccccc3)n2c1 | 10.1%
70 | COc1ccc(CC(=O)N/N=C/c2cc([N+](=O)[O-])cc(Br)c2O)cc1 | -27.2%
71 | CCC(=O)N1Cc2cc(C(=O)NCc3cccc(F)c3)nc(-c3cccc(C4=CCCC4)c3)c2[C@H]1CCO | -0.668%
72 | Fc1ccc(COc2ccc(-c3nnco3)cc2)cc1 | -2.69%
73 | CC1(C(=O)Nc2cccc(Oc3ccccc3)c2)CCN1Cc1ccccc1Cl (stereo not drawn) | 19%
74 | O=C(CNC(=O)C1COc2ccccc2O1)N/N=C/c1cc(Br)c(O)c(Br)c1 (stereo not drawn) | -78.5% (active)
75 | COc1ccc(CNC(=O)c2ccc(-c3cccnc3)c3ccoc23)cc1OC | 0.62%
76 | CCC1(C)Cc2c(sc3[nH]c(=S)n(Cc4ccccc4)c(=O)c23)CO1 (stereo not drawn) | -15.7%
77 | CC=CCn1c(SCCCc2ccccc2)nc2c1c(=O)[nH]c(=O)n2C | -3.45%
78 | CC(=O)N1Cc2cc(C(=O)NCc3cccc(F)c3)nc(-c3cccc(C4=CCCCC4)c3)c2[C@H]1CCO | 12.2%
79 | CCCCNC(=O)C[C@@H]1C[C@@]2(C(=O)OCC)CCC=C2N(Cc2cccc3ccccc23)C1=O | 3.26%
80 | COC(=O)c1c(C)c(C)nc(N)c1C#N | 1.33%
81 | C[C@@H]1C[C@@H]2O[C@H]2/C=C\C=C\C(=O)Cc2c(Cl)c(O)cc(O)c2C(=O)O1 | -50.5% (active)
82 | Cc1ccc([C@H]2C[C@H](O)[C@@H](n3cc(COC(=O)c4ccccc4)nn3)CN2CC2CCCCC2)cc1 | 19.2%
83 | O=C(Nc1ccc(S(=O)(=O)N2CCOCC2)cc1)C1CCN(S(=O)(=O)c2ccc(Cl)cc2)CC1 | 11.3%
84 | O=C1NC[C@H](CCCCN2CCN(CCc3ccccc3)C(=O)C2=O)N(CC2CCCCC2)C1=O | -2.74%
85 | CC(C)(C)S(=O)N1Cc2cc(C(=O)NCCCN3CCOCC3)nc(-c3cccc(-c4cc5ccccc5o4)c3)c2[C@H]1CCO (stereo partly drawn) | 0.439%
86 | CCN(CC)CCNC(=O)c1ccc(NC(=O)c2cc(-c3ccncc3)nc3ccccc23)cc1 | -5.2%
87 | COc1ccc(NC(=O)CSc2nc3ccccc3c(=O)n2C)cc1 | 0.885%
88 | C=CCn1cnc2scc(-c3ccccc3)c2c1=O | -1.04%
